From PubChem
USP30 block: blocks human USP30 ubiquitin-rhodamine cleavage; purified USP30, Ub-rhodamine cleavage fluorescence; inhibition, % at 25 µM; actives 5.3% (n = 47,000)
USP17 block: blocks human USP17 ubiquitin-rhodamine cleavage; purified USP17, Ub-rhodamine cleavage fluorescence, 3 h; actives 6.5% (n = 47,000); AID 1645855; inhibition, % at 50 µM
Target sequence (A8MUK1 whole entry, looked up): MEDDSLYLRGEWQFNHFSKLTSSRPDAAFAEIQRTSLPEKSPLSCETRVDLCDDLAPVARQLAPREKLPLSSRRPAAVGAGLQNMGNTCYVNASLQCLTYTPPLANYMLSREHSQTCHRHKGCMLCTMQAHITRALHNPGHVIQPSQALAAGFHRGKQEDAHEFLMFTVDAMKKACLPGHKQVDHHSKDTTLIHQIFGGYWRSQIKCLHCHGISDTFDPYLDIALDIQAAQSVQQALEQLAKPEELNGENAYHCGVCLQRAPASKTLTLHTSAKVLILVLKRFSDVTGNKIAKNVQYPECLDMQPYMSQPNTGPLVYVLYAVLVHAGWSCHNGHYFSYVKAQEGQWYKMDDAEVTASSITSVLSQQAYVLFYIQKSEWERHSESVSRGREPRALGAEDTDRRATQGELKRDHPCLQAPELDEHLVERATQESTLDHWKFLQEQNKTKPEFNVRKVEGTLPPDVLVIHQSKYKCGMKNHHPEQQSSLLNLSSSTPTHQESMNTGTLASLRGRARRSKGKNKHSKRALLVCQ
USP8 block: inhibitors of human USP8 deubiquitinase; actives 4.2% (n = 47,000); inhibition, % at 20 µM; purified USP8, Ub-rhodamine cleavage fluorescence, 30 min
Each line names hits and unclear results; the compound was inactive in the other large screens. A selection: hits, their analogues and other compounds. The true share with any hit is near 12%. Cut-off read from the data, not from the text of the source: active = inhibition above about 30%; inactive = the rest.

Cc1ccc(Nc2nc(C(=O)NCc3ccc4c(c3)OCO4)cc3occc23)cc1Cl	USP17 block 66, USP8 block 76
CCc1ccc2[nH]c(=O)c(CN(C(=O)Nc3ccccc3Cl)C3CCCC3)cc2c1	none
CC(=O)c1ccc(NC(=O)CN2C(=O)C(O)(c3cccc(F)c3)c3ccccc32)cc1 (stereo unspecified)	none
CCN(Cc1ccccc1)c1nc2ccccc2nc1NS(=O)(=O)c1cc([N+](=O)[O-])ccc1C	USP17 block 34.0
Cc1ccc(-n2nnc(-c3cccs3)n2)cc1	none
CCN1CCN(CCCNC(=O)c2ccc3c(=O)n(CCc4ccccc4)c(=O)[nH]c3c2)CC1	USP30 block 32
COC(=O)c1cc2c(ccn2C)n1CC(=O)N(C1CCCCC1)C1CCCCC1	USP8 block 49.1
COc1cccc(CNC(=O)[C@H](C)NC(=O)N2CCn3c2nc2ccccc23)c1	none
O=C(NCc1ccccc1Cl)C1CCCN(c2nc3ccsc3c(=O)s2)C1 (stereo unspecified)	USP17 block 55
c1ccc(-c2noc(NC3CCCC3)n2)cc1	none
CC(C)n1c(=O)c2nscc2n(CC(=O)NCc2ccccc2)c1=O	none
COc1ccc(S(=O)(=O)NC2CCc3ccccc32)cc1OC (stereo unspecified)	none
Cc1cc2n(n1)CCCN2C(=O)CCC(=O)N1CCN(C2CCCCC2)CC1	none
CC(C)C1Nc2ccc(C(=O)NCc3ccccc3)cc2NC1=O (stereo unspecified)	USP17 block 36
O=C(NC1=C(C(=O)c2ccccc2)N(Cc2ccccc2)S(=O)(=O)c2ccccc21)c1ccc(F)cc1	none
Cc1nn(-c2nc3ccccc3[nH]2)c2c1C(c1ccccc1Cl)CC(=O)N2 (stereo unspecified)	USP8 block 51
CCOc1ccccc1N(CC(=O)NCc1ccccc1)C(=O)CCC(=O)Nc1ccccn1	none
COc1cc(C(C(=O)NC(C)(C)C)N(Cc2ccccc2Cl)C(=O)c2cccc(-n3cnnn3)c2)cc(OC)c1OC (stereo unspecified)	none
C/C=C1/C2=CCCN3C(=O)O[C@H]([C@H]1O)[C@H]23	USP17 block 72
CCC(=O)Nc1ccc(-n2cnc(C(=O)NC3CCCC3)c2)nc1	USP30 block 31.9
O=C(CSc1oc(-c2ccc(F)cc2)nc1S(=O)(=O)c1ccc(F)cc1)Nc1ccc(F)cc1	none
FC(F)(F)c1ccc(-c2nc(-c3ccc4c(c3)OCCCO4)cs2)cc1	USP30 block 33
COc1ccc(OC)c(NC(=O)c2cc(Cl)ccc2OC)c1	USP17 block 62
CCc1ccc(NC(=O)Cn2cc(-c3ccccc3)c3ncn(CC)c(=O)c32)cc1	none
CCc1noc(-c2c(C)[nH]c(C)c2S(=O)(=O)Nc2ccccc2)n1	none
COc1ccc(Cl)cc1NC(=O)c1nccnc1-c1nc2ccccc2s1	none
COc1cc(-c2cc(C(=O)Nc3cc(C)[nH]n3)c3ccccc3n2)cc(OC)c1OC	USP30 block 51, USP17 block 39
Cc1cccc(-c2noc(-c3c(O)c4cnn(Cc5ccccc5)c4[nH]c3=O)n2)c1	none
COc1ccc(C(C)=O)c2cc(C#N)oc12	USP17 block 30
CCN1C[C@H]2CCN(C(=O)c3ccnnc3)CC[C@H]2S1(=O)=O	none
CCc1ccc(NC(=O)CSc2nc(-c3ccccc3C)nc3cc(=O)[nH]n23)cc1	none
O=C(O)CN1C[C@@H]2C[C@]2(c2ccccc2)C(=O)c2ncccc21	none
c1ccc2oc(-c3csc(-c4ccc5c(c4)OCCO5)n3)cc2c1	none
O=C(NC1CC1)c1ccc(CN2C(=O)C3CCCN3C(=O)c3ccccc32)cc1 (stereo unspecified)	none
CC(C)c1ccc(NC(=O)Cn2cnc3scc(-c4ccc5c(c4)CCCC5)c3c2=O)cc1	none
COc1ccc(C(CNC(=O)c2ccc(Oc3ccc(Cl)cc3[N+](=O)[O-])cc2)N2CCCC2)cc1 (stereo unspecified)	none
CC(=O)N1CCc2cc(S(=O)(=O)NCCC(=O)NCCc3ccc(C)cc3)ccc21	none
O=C1CC(c2cccc(Cl)c2Cl)c2c(nc(-c3ccccc3)[nH]c2=O)N1 (stereo unspecified)	none
O=S(=O)(c1ccccc1)N1CCC2(CC1)NCCN=C2NCc1cc(F)cc(F)c1	USP30 block 33.2
Cc1ccc(-c2nc3ccccc3c(=O)n2CN2CCOCC2)cc1	none
Cn1c(=O)c(C(=O)CN2CCN(c3ccc(O)cc3)CC2)c(N)n(Cc2ccccc2)c1=O	USP17 block 59, USP8 block 67
CCCCC(=O)Nc1cc(=O)[nH]c2nc(Cc3ccccc3)nn12	none
O=C(NCc1ccc2c(c1)OCO2)c1c(O)c2cnn(Cc3ccccc3)c2[nH]c1=O	USP8 block 57
CC(=O)Nc1ccc(NC(=O)c2ccccc2-c2nc(-c3cccc(C)c3)no2)cc1	none
COc1ccc(-c2csc(-c3cc4c([nH]c3=O)CC(c3ccco3)CC4=O)n2)cc1 (stereo unspecified)	none
COc1ccc(OC)c2c(C)cc(N3CCN(S(=O)(=O)c4ccc5c(c4)CCCN5S(C)(=O)=O)CC3)nc12	USP30 block 38, USP17 block 98
CN(CC1CC1)c1ccc2ccc(C(=O)NCCN3CCOCC3)cn12	none (no result: USP30 block)
CC1=C(C(=O)OC(C)C)C(c2sccc2C)n2c(nc3ccccc32)N1 (stereo unspecified)	none
O=C(Cn1cc(-c2ccccc2)oc1=O)NCc1ccc(Cl)cc1	USP30 block 35, USP17 block 41, USP8 block 31
CN(Cc1ccccc1)S(=O)(=O)c1ccc(N2CCCCS2(=O)=O)cc1	USP17 block 37 (no result: USP30 block)
Cc1nn(C)cc1C(=O)N1CCOC(c2cccc(Nc3ccc(F)cn3)n2)C1 (stereo unspecified)	none
COc1ccc(NC(=O)Cn2c(C)cc(=O)n3nc(-c4cccc(C)c4)nc23)cc1	USP30 block 31, USP8 block 64
CCn1ncc(-c2cc(C(=O)Nc3ccc4c(c3)cc(C)n4CCOC)no2)c1C	none
Cc1ccc(CNC(=O)Cn2c(C)cc(-c3nnc(C)o3)c2C)cc1	USP17 block 30
O=C1N(Cc2ccccn2)C(=O)C2(Cc3ccccc3)CCN(Cc3ccccn3)CCN12 (stereo unspecified)	none
Cc1ncc(C(=O)NC2CC2)c(=O)n1CC(=O)Nc1ccccc1F	none
Cc1nn(-c2ccc(Cl)cc2)c2[nH]c(=O)c(CNCc3ccc(F)cc3)cc12	USP8 block 76.1
O=C(Nc1cccc(F)c1)Nc1cccc(-c2nnc(-c3ccccc3)o2)c1	USP30 block 91, USP17 block 89, USP8 block 31
CC(C)=CCc1cc(OC2OC(CO)C(O)C(O)C2O)ccc1O (stereo unspecified)	none
CCOc1ccccc1C(=O)[C@@H]1[C@@H]2CCCN2[C@]2(C(=O)Nc3c2ccc(C)c3C)[C@@]12C(=O)Nc1ccccc12	none
CC12c3ccc4c(c3C(=O)c3occ(c31)C(=O)CC2O)CCC4=O (stereo unspecified)	none
CN(C)S(=O)(=O)c1ccc(N(C(=O)c2cnccn2)C(C(=O)NC2CCCCC2)c2ccccc2)cc1 (stereo unspecified)	none
O=c1[nH]c2ccc(S(=O)(=O)N3CCN(Cc4ccccc4)CC3)cc2[nH]1	none
Clc1ccc2nc(NC3=NCN(CCc4ccccc4)CN3)nc(-c3ccccc3)c2c1	USP30 block 38
Cn1c(=O)n(CCN2CCOCC2)c(=O)c2c1nc1n2CCN1c1cccc(Cl)c1	none
O=C(CC1CCOCC1)N1CCCCC1c1cc(=O)n2ccnc2[nH]1 (stereo unspecified)	none
